In PubChem BioAssay (Tox21) one finds Potency, viability change, negative = cytotoxic and activity change, negative = cytotoxicity data, which are given here for 60 compounds.

A short description of assay [1]: cAMP Responsive Elements (CRE) small molecule antagonists, cell-based qHTS assay: qHTS cell viability counter screen (AID 2060913). Also: nearly all actives have a fitted effect of over 40% in size. In short, it runs like this: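 CRE-bla HEK293T cells (2,000/well, 18 h) given compound plus NKH477 0.25 uM final for 3 h at 37C; viability counter-screen by CellTiter-Glo luminescence in same wells after 30 min.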
Assay [2] is described as follows: cAMP Responsive Elements (CRE) small molecule agonists, cell-based qHTS assay: qHTS cell viability counter screen (AID 2060914). Also: nearly all actives have a fitted effect of over 50% in size. In short, it runs like this: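 Cells are seeded and incubated 18 h, treated with compounds in DMSO for 3 h, read for the bla reporter, then given CellTiter-Glo; luminescence is measured after 30 min at room temperature.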

Results filed as inconclusive are left out. Unmarked numbers belong to inactive results. Active and inactive are the calls of the source. Calls follow the shape of the dose curve; as a rule, active = well fitted cell-killing curve with a large enough effect in the repeat runs; inconclusive = weak or mixed curves, or effect the other way; inactive = flat fitted curve, though single readings scatter.
% is scaled to controls: 0 for no effect and ±100 for the full control effect.

`CN1CCc2cc3c(cc2C1O)OCO3` (stereo not given): the Potency result in assay [1] and in assay [2] was “inactive” in each case.

For the compound `C#C[C@]1(O)C=C[C@H]2[C@@H]3CCC4=CC(=O)CC[C@@H]4[C@H]3CC[C@@]21CC`, the Potency entry in assay [1] and in assay [2] was “inactive” in each case.

With `COc1ccc(C(O)(c2cncnc2)C2CC2)cc1` (stereo not given), the Potency result in assay [1] and in assay [2] was “inactive” each time.

`CCc1ccc(C(=O)NN(C(=O)c2cc(C)cc(C)c2)C(C)(C)C)cc1`: the Potency result in assay [1] and in assay [2] was “inactive” throughout.

For the compound `COC(=O)C(C)Oc1ccc(Oc2ccc(Cl)cc2Cl)cc1` (stereo not given), the Potency entry in assay [1] and in assay [2] was “inactive” each time.

Regarding `COC(=O)C(C)N(C(=O)Cc1ccccc1)c1c(C)cccc1C` (stereo not given), the Potency entry in assay [1] and in assay [2] was “inactive” each time.

In the case of `CCOC1Oc2ccc(OS(C)(=O)=O)cc2C1(C)C` (stereo not given), the Potency entry in assay [1] and in assay [2] was “inactive” throughout.

Take `CC[N+]1(C)CCCC1`: the Potency entry in assay [1] and in assay [2] was “inactive” throughout.

Take `CC(=O)CN(CC(C)=O)N=O`: the Potency entry in assay [1] and in assay [2] was “inactive” each time.

For `O=C(O)COc1cc(Cl)c(Cl)cc1Cl`, the Potency result in assay [1] and in assay [2] was “inactive” each time.

On to `COC1CC(=C(c2cccs2)c2cccs2)C[N+](C)(C)C1` (stereo not given), for which the Potency result in assay [1] and in assay [2] was “inactive” throughout.

For `CN`, the Potency result in assay [1] and in assay [2] was “inactive” each time.

On to `Clc1ccc(C(Cl)(Cl)Cl)c(Cl)c1`, for which the Potency result in assay [1] and in assay [2] was “inactive” throughout.

Consider `CC[N+]1(CC)CCC(OC(=O)C(O)(c2ccccc2)c2ccccc2)C1` (stereo not given), for which the Potency result in assay [1] and in assay [2] was “inactive” throughout.

`CCOC(=O)CC(SP(=O)(OC)OC)C(=O)OCC` (stereo not given): the Potency entry in assay [1] and in assay [2] was “inactive” each time.

On to `O=C(O)c1cc(I)cc(I)c1I`, for which the Potency entry in assay [1] and in assay [2] was “inactive” each time.

`CC(C)Oc1cc(-n2nc(C(C)(C)C)oc2=O)c(Cl)cc1Cl`: the Potency entry in assay [1] and in assay [2] was “inactive” in each case.

`O=[N+]([O-])c1ccccc1`: the Potency result in assay [1] and in assay [2] was “inactive” throughout.

On to `O=c1[nH]c(Cl)c(Cl)cc1Cl`, for which the Potency result in assay [1] and in assay [2] was “inactive” each time.

For the compound `O=C(O)C(O)C(O)C(=O)O` (stereo not given), the Potency result in assay [1] and in assay [2] was “inactive” in each case.

As to `CC1OC(C)OC(C)O1` (stereo not given), the Potency result in assay [1] and in assay [2] was “inactive” in each case.

With `c1cc[c]([Hg][c]2ccccc2)cc1`, the Potency entry in assay [1] and in assay [2] was “inactive” throughout.

Turning to `CCCC(C)(COC(N)=O)COC(N)=O`, the Potency entry in assay [1] and in assay [2] was “inactive” throughout.

In the case of `CC[N+]1(C)CCCC(OC(=O)C(O)(c2ccccc2)c2ccccc2)C1` (stereo not given), the Potency result in assay [1] and in assay [2] was “inactive” throughout.

Regarding `O=C(O)c1cc(Oc2ccc(C(F)(F)F)cc2Cl)ccc1[N+](=O)[O-]`, the Potency entry in assay [1] and in assay [2] was “inactive” each time.

On to `N#CCCSCCC#N`, for which the Potency result in assay [1] and in assay [2] was “inactive” throughout.

As to `C=CC(=O)OCCCCCC(C)C`, the Potency result in assay [1] and in assay [2] was “inactive” each time.

In the case of `O=C1C(=O)c2cccc3cccc1c23`, the Potency result in assay [1] and in assay [2] was “inactive” each time.

`CN(C)CCc1c[nH]c2cccc(OP(=O)(O)O)c12`: the Potency result in assay [1] and in assay [2] was “inactive” each time.

For the compound `CCOP(=O)(OCC)Oc1nc(Cl)c(Cl)cc1Cl`, the Potency entry in assay [1] and in assay [2] was “inactive” each time.

Consider `C[C@H]1[C@H](c2ccc(Cl)cc2)SC(=O)N1C(=O)NC1CCCCC1`, for which the Potency result in assay [1] and in assay [2] was “inactive” throughout.

Regarding `CCCn1cc[n+](C)c1`, the Potency result in assay [1] and in assay [2] was “inactive” throughout.

In the case of `CCCN(CC1CC1)c1c([N+](=O)[O-])cc(C(F)(F)F)cc1[N+](=O)[O-]`, the Potency entry in assay [1] and in assay [2] was “inactive” throughout.

Turning to `CNC(=O)O/N=C/C(C)(C)SC`, the Potency entry in assay [1] and in assay [2] was “inactive” throughout.

Regarding `c1cc(OCC2CO2)ccc1Cc1ccc(OCC2CO2)cc1` (stereo not given), the Potency result in assay [1] and in assay [2] was “inactive” throughout.

With `CC(=O)C(Cl)Cl`, the Potency entry in assay [1] and in assay [2] was “inactive” in each case.

As to `N#CC(Cl)(Cl)Cl`, the Potency result in assay [1] and in assay [2] was “inactive” throughout.

`Cc1cc2c3c(c1)C(c1ccccc1)=N[C@@H](NC(=O)c1ccncc1)C(=O)N3CC2`: the Potency entry in assay [1] and in assay [2] was “inactive” in each case.

Take `CCBr`: the Potency result in assay [1] and in assay [2] was “inactive” each time.

`O=C(O)COc1ccc(Cl)cc1`: the Potency result in assay [1] and in assay [2] was “inactive” in each case.

As to `CC(C)C(=O)Cl`, the Potency entry in assay [1] and in assay [2] was “inactive” in each case.

For `Clc1ccc(C(Cl)(Cl)Cl)cc1Cl`, the Potency result in assay [1] and in assay [2] was “inactive” each time.

Take `CC(=O)OC(c1ccccc1)C(Cl)(Cl)Cl` (stereo not given): the Potency entry in assay [1] and in assay [2] was “inactive” each time.

`Clc1cc2c(cc1Cl)Oc1cc(Cl)c(Cl)cc1O2`: the viability change, negative = cytotoxic in assay [1] is 7.14% [at 0.349 µM]. In addition, the activity change, negative = cytotoxicity in assay [2] is 1.6% [at 0.349 µM].

Take `O=c1[nH]c2ccccc2c(=O)o1`: the Potency entry in assay [1] and in assay [2] was “inactive” throughout.

With `CCC(=O)OC1(c2ccccc2)CCN(C)CC1`, the Potency entry in assay [1] and in assay [2] was “inactive” each time.

Turning to `CC(C)(C#N)N=NC(C)(C)C#N`, the Potency entry in assay [1] and in assay [2] was “inactive” in each case.

As for `C/C=C/c1ccc2c(c1)OCO2`, the Potency entry in assay [1] and in assay [2] was “inactive” throughout.

As for `ClCCN1CCCC1`, the Potency result in assay [1] and in assay [2] was “inactive” throughout.

Turning to `CNC(=O)N(C)c1nc2ccccc2s1`, the Potency entry in assay [1] and in assay [2] was “inactive” throughout.

As for `CCOC(=O)CBr`, the Potency entry in assay [1] and in assay [2] was “inactive” in each case.

On to `Nc1c(Oc2ccccc2)cc(O)c2c1C(=O)c1ccccc1C2=O`, for which the Potency result in assay [1] and in assay [2] was “inactive” each time.

With `Clc1ccc(C2(Cn3cncn3)CC(Br)CO2)c(Cl)c1` (stereo not given), the Potency result in assay [1] and in assay [2] was “inactive” each time.

As for `Cc1ccc(N)cc1`, the Potency result in assay [1] and in assay [2] was “inactive” in each case.

As for `CN(C)CCc1c[nH]c2ccc(O)cc12`, the Potency result in assay [1] and in assay [2] was “inactive” each time.

On to `N#CCCCl`, for which the Potency entry in assay [1] and in assay [2] was “inactive” each time.

For `O=[N+]([O-])c1ccc(Oc2ccc(C(F)(F)F)cc2[N+](=O)[O-])cc1`, the Potency entry in assay [1] and in assay [2] was “inactive” in each case.

With `Cc1nnc2n1-c1sc(CCc3ccc(CC(C)C)cc3)cc1C(c1ccccc1Cl)=NC2C` (stereo not given), the Potency result in assay [1] and in assay [2] was “inactive” in each case.

As to `O=[N+]([O-])O[C@H]1CO[C@H]2[C@@H]1OC[C@H]2O[N+](=O)[O-]`, the Potency entry in assay [1] and in assay [2] was “inactive” throughout.

On to `CN1C[C@@H](NS(=O)(=O)N(C)C)C[C@@H]2c3cccc4c3c(cn4C)C[C@H]21`, for which the Potency result in assay [1] and in assay [2] was “inactive” each time.
